Results taken from the supplement of paper PMC6555819.

What follows are sequences tested on VDR:RXRa (NR concentration 270 nM, RXRa partner concentration 90 nM) (assay: PBM binding z-score (relative to random genomic background probes); higher = stronger binding; sequences stand for … in GC…GCGATTGACAGCGTAGAATGAAGG).
Description: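 Protein-binding microarray (Agilent 4x180K custom design, double-stranded 60-nt probes: 5' GC cap, 34-nt variable region, 24-nt constant primer region; full probe sequence given). Purified or IVT nuclear receptor:RXRα heterodimers (3:1 NR:RXRα, mostly 270:90 nM) or homodimers were incubated for 1 h in PBS with 2% milk and no ligand, then detected with Alexa488 antibodies. Fluorescence from o1-orientation probes (~5 replicates averaged) was converted to z-scores against 500 random hg19 background probes. Variable regions are seed direct-repeat (DR0–DR5) sites, all their single-nucleotide variants and half-site ablations.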

First: CCAGACAGATGAGAAGGTAACTCAGCCTCGATTA
Second: CCTATTAGTTTACCATAAGGGCAACCGAAGCTCG
The PBM binding z-score of the first is lower: 0.0435 for the first, 0.484 for the second.

Compared with CAGACTAGGTCAAGAGGTCAAAGTCCGCTTCCCG, TTACCAAGGTGAAGGGTCGTTGATGCACGCCTTG is lower in PBM binding z-score: 5.97 for the first, 1.7 for the second.

Compared with AGAACGAGGGCACGCTGAGCTGATAGCAGAGTAG, ACAGACAGTTGAGTGAAGGTAACTCAGCTGGACG is lower in PBM binding z-score: 0.52 for the first, -0.356 for the second.

First: TGAATGAGGTTTTAAGATCAGGGAACGTTGCAAA
Second: GCTAGCAGGCCATTTGGGCCACTCAATGACGGGC
The PBM binding z-score of the first is higher: -0.241 for the first, -0.859 for the second.

First: ATCGAAAGGTCGTGAGGTGAGTGTACAGAAAGGC
Second: AAAACGAGGGCAATGAGTTGATAGCACGGGTGGC
The PBM binding z-score of the first is lower: 3.63 for the first, 5.46 for the second.

Compared with ACTCGGAGGACAAAGGACAGAGCTACGCCAGTGA, CCTACTGGGCCAAAGGTCATTGGTTCCAATGCTC is higher in PBM binding z-score: -0.523 for the first, 4.8 for the second.

First: CCTAGCAGGCCAGGGGCACTCAAGCATTTCGCTT
Second: CGAACTAGGTGATCCAGGACAGTGAATACATTGA
The PBM binding z-score of the first is lower: -0.66 for the first, 0.541 for the second.

First: TCTCGGAGGACACGAAGGTCAGAGGTTTCCAGAG
Second: CCGACTGGGCCAGAAAGGTTACCATACCATCCGG
The PBM binding z-score of the first is higher: 2.59 for the first, 0.479 for the second.

Compared with TCTGCTAGGTAAACGATGGTCAGCTAATCTGCTA, TCGAGTAGGTTACCGATGGGGCATTCAGCTTTCT is higher in PBM binding z-score: -0.409 for the first, 0.0364 for the second.

Going from TCATATAGGTAAATGCTAGTTGAAAGTCCGATCT to ACTAGCAGGTCAAGTTTGGGTCACTCAAACAAAG, the PBM binding z-score rises from 1.07 to 4.68.

First: TCTTGTAGATCAACAGGAGGTTCAGAAAGATCGA
Second: TATACAGGGTCAAAGTCCAGAGTACGAATGTCGA
The PBM binding z-score of the first is lower: 0.595 for the first, 5.09 for the second.

Compared with ATAGACAGGTGAGTGAAGGTAACTCAGCTGGACG, AATACAGGGTCACTAGGCCAGAATAGGTACGAAT is higher in PBM binding z-score: 0.0461 for the first, 4.2 for the second.

Going from TGAATCAGGTTATAAGATCAGGGAACGTTGCAAA to ACTAATAGTTGAGACGAGGGCAACCGATAGGTTG, the PBM binding z-score rises from -0.0764 to 1.27.

First: ACTATTAGTTGAGACGAAGGCAACCGATAGGTTG
Second: GCTGCTAGGTTAGGTTGGTCAGCTAACGGGTACG
The PBM binding z-score of the first is lower: -0.504 for the first, -0.323 for the second.

First: TTACCAAGGTGAGCTGAGATCGTTGATCCAACTC
Second: TCTCGGAGGACACGAAAGGTCAGAGATCGACATC
The PBM binding z-score of the first is lower: -0.473 for the first, 3.42 for the second.

First: CAGCCTAGATCAGGGCCAGTATAGGAGGAACGTT
Second: ACTAGTTGGTCCGCTGAGGTCACACACAATTCGG
The PBM binding z-score of the first is lower: -0.746 for the first, 3.75 for the second.

First: TGTCAAAGTTTAAAGGTAACGTAAGTATCCACAC
Second: TGTCAAAGTTCGAAGGTAACGTAAGTATCCACAC
The PBM binding z-score of the first is lower: 1.33 for the first, 1.78 for the second.

First: GCGACTGGGGCAAAGCCGGTTACCATAAGGTTGG
Second: GGAACGACGGCAAGTTGATAGCAGAGTTTGATGG
The PBM binding z-score of the first is lower: -0.76 for the first, -0.532 for the second.

Compared with AAATGTAGGTTATCGGGTCATTCAGTTTGCGCAT, TCTTGTAGATGAAAGGTTAAGAAAGCCGAAGCCT is lower in PBM binding z-score: 5.22 for the first, 1.06 for the second.

Compared with AGAATGAGGTTACCAAAGATCAGCGAAACGCTTG, TCATATAGGTAATACAGGTGAAGGTCGGCATCTA is higher in PBM binding z-score: 1.33 for the first, 1.62 for the second.
